Reference: PubChem BioAssay (NCATS)
Records with an inconclusive call do not appear. A number with no mark means an inactive call. Activity calls are given as the source filed them. Calls come from the whole dose curve; as a rule, active = well fitted cell-killing curve with a large enough effect; inconclusive = small, poorly fitted or top-dose-only effect; inactive = flat fitted curve, though single readings scatter.

Assay: Cellular viability qHTS for adrenocortical cancer (ACC) cell line NCI-H295R (AID 1963990); note: nearly all actives have a fitted effect of over 60% in size
Conditions: CellTiter-Glo ATP luminescence, 48 h; series mostly up to 46.1 µM; activity change, negative = viability loss: at the top concentration
Source text: PI: Naris Nilubol, MD Surgical Oncology Program, National Cancer Institute (NCI) National Institute of Health (NIH), Bethesda, Maryland Adrenocortical cancer (ACC) is a rare malignancy with poor survival outcomes and few treatment options. Currently, mitotane is the only FDA-approved therapy for ACC. Although adjuvant radiation therapy is rarely utilized, it has the potential to improve survival in select cases. Through a quantitative high-throughput drug screen (qHTS), we identified auranofin (AF), a thioredoxin reductase (TXNRD) inhibitor, as a promising candidate drug. This study aims to evaluate whether AF can enhance the efficacy of radiation therapy in the treatment of ACC. Two human ACC cell lines, SW-13 and NCI-H295R, were screened using the National Center for Advancing Translational Sciences (NCATS) Pharmaceutical Collection (NPC) and the Mechanism Interrogation PlatE (MIPE) library (~4,991 compounds). CellTiter-Glo (Cat # G7570, Promega, Madison, WI) was utilized to measure cell viability. Described herein are the results of the corresponding viability assay.
PROTOCOL TABLE (as described by Inglese J, Shamu CE and Guy RK. 2007) SEQUENCE No. (e.g., 1, 2, 3, etc.); […] (e.g., Cells, Incubation, Reagent, etc.); VALUE; DESCRIPTION. 1; Cells; 5 uL; white, solid-bottom, 1536-well tissue-culture treated plates. 2; Time; overnight culture at 37C with 5% CO2. 3; Compounds and control; 23 nL; Kalypsis pin tool (Wako USA) equipped with a 1536-well pin head to transfer to the assay plates. 4; Time; 48 hours; 37C with 5% CO2. 5; Reagent; 4 uL; CellTiter-Glo luminescent substrate mix. 6; Time; 20 min at room temperature. 7; Detection; Luminescence; ViewLux plate reader NOTES (numbers refer to Sequence numbers above) 1. NCI-H295R cells were harvested from a T175 flask and resuspended in ITS-supplemented DMEM serum-free medium at a concentration of 300 000 cells/mL. Then 5 uL of resuspended cells were dispensed into each well of white, solid-bottom, 1536-well tissue-culture-treated plates using a multidrop combi dispenser. The plates were covered with stainless steel gasket lids. 2-3. The plates were cultured overnight at 37C with 5% CO2. Twenty-three nL of compounds (eight selected concentrations from the NPC / MIPE) or positive control (10 mM stock of bortezomib) in DMSO was transferred to each well of the assay plate using a pin tool (Kalypsys, San Diego, CA, USA). The final concentration of the compounds in the 5 uL assay volume ranged from 0.5 nM to 46 uM. 4-6. After 48 hours of incubation at 37C and 5% CO2, 4 uL of CellTilter-Glo luminescent substrate mix (Promega, Madison, WI, USA) was added to each well. Then the plates were incubated for 20 minutes at room temperature. 7. After incubation, luminescence was measured using a ViewLux plate reader (PerkinElmer, Waltham, MA, USA) with a clear filter was used to measure the number of metabolically competent cells. To determine compound activity in the qHTS assay, the titration-response data for each sample was plotted and modeled by a four-parameter logistic fit yielding IC50 and efficacy (maximal response) values. Raw plate reads for each titration point were normalized relative to positive control ([…], 100% inhibition) and DMSO-only wells (basal, 0%). REFERENCES: Inglese J, Shamu CE and Guy RK, Reporting data from high throughput screening of small molecule libraries, Nature Chemical Biology, 2007, 3(8): 438-441. doi.org/10.1038/nchembio0807-438.

Row | Compound | Potency | activity change, negative = viability loss
1 | C[N+]1(C)[C@@H]2CC(OC(=O)[C@H](CO)c3ccccc3)C[C@H]1[C@@H]1O[C@@H]12 (stereo not given in full) | inactive | 
2 | COc1ccc(O)cc1 |  | 2.74%
3 | COc1c(Nc2ncc(Cl)c(N[C@H]3[C@H](C(N)=O)[C@@H]4C=C[C@@H]3C4)n2)ccc2c1CCC(N1CCOCC1)CC2 (stereo not given in full) | 7.94 µM (active) | 
4 | CC(=O)N(O)CCCCCNC(=O)CCC(=O)N(O)CCCCCNC(=O)CCC(=O)N(O)CCCCCN |  | -1.7%
5 | O=C1CC2(CCCC2)CC(=O)N1CCNCC1COc2ccccc2O1 (stereo not given) |  | -9.24%
6 | COc1cc2c(cc1OC)CN(C(=O)[C@H](C)N[C@@H](CCc1ccccc1)C(=O)O)[C@H](C(=O)O)C2 |  | -6.3%
7 | CCN1CCC(n2cc(CNc3cc(Cl)c4ncc(C#N)c(Nc5ccc(F)c(Cl)c5)c4c3)nn2)CC1 | 31.6 µM (active) | 
8 | COc1ccc([C@@H]2Sc3ccccc3N(CCN(C)C)C(=O)[C@@H]2OC(C)=O)cc1 | inactive | 
9 | O=c1[nH]c2cc(C(F)(F)F)c(N3CCOCC3)cc2n(CP(=O)(O)O)c1=O |  | -24%
10 | CNC(=O)c1c(C)oc2cc(Oc3ncnc4cc(OC)c(OC)cc34)ccc12 |  | 12.2%
11 | CCc1c(O)cc(O)c(C(=O)c2ccc(OCCN3CCOCC3)c(OC)c2)c1CC(=O)N(CCOC)CCOC |  | -6.54%
12 | CO[C@@H]1C(N(C)C(=O)c2ccccc2)C[C@H]2O[C@]1(C)n1c3ccccc3c3c4c(c5c6ccccc6n2c5c31)C(=O)NC4=O (stereo not given in full) |  | -25.4%
13 | CCn1c(=O)c(-c2ccc(-c3cncs3)cc2Cl)cc2cnc(Nc3ccc(N4CCN(C)CC4)cc3)nc21 |  | -29.7%
14 | CO/N=C(/C(=O)N[C@@H]1C(=O)N2C(C(=O)OCOC(=O)C(C)(C)C)=C(C)CS[C@H]12)c1csc(N)n1 |  | -29.9%
15 | CC(C)(C)c1nnc(NS(=O)(=O)c2ccc(N)cc2)s1 |  | -18.8%
16 | CCC(Cc1c(I)cc(I)c(N)c1I)C(=O)O (stereo not given) |  | -1.32%
17 | Nc1nc2ncc(CNc3ccc(C(=O)N[C@@H](CCC(=O)O)C(=O)O)cc3)nc2c(=O)[nH]1 |  | -27.5%
18 | c1cc(Nc2cc(C3CC3)[nH]n2)nc(Nc2ccc3nc[nH]c3c2)n1 | 8.91 µM (active) | 
19 | CNC(=O)c1c(F)cccc1Nc1nc(Nc2cc3c(cc2OC)CCN3C(=O)CN(C)C)nc2[nH]ccc12 | 1.12 µM (active) | 
20 | CNC(=O)c1ccccc1Nc1nc(Nc2ccc(N3CCOCC3)cc2OC)ncc1Cl | 0.631 µM (active) | 

Row | Compound | Potency | activity change, negative = viability loss
21 | CO/N=C(/C(=O)N[C@@H]1C(=O)N2C(C(=O)O)=C(Cn3nnc(C)n3)CS[C@H]12)c1csc(N)n1 |  | 2.01%
22 | O=C(O)CCc1ccc(NCc2cccc(Oc3ccccc3)c2)cc1 |  | 16.2%
23 | Clc1ccccc1C(c1ccccc1)(c1ccccc1)n1ccnc1 | 23.1 µM (active) | 
24 | CCOC(=O)C1=C(C)NC(C)=C(C(=O)OCC)C1c1ccccc1/C=C/C(=O)OC(C)(C)C | 6.51 µM (active) | 
25 | CCOC(=O)Oc1ccc(CCNC(=O)[C@H](CCSC)NC(C)=O)cc1OC(=O)OCC |  | -25.1%
26 | CC(C)(NS(=O)(=O)c1ccc2c(Cl)cnc(N=C(N)N)c2c1)C(=O)O |  | 3.72%
27 | Nc1ncn([C@@H]2O[C@H](CO)[C@@H](O)[C@H]2O)c(=O)n1 | inactive | 
28 | O=C(O)[C@@H]1CSCN1 |  | -4.21%
29 | CCOC(N)=O |  | 7.61%
30 | CC1COC2(CCN(c3nc(=O)c4cc(C(F)(F)F)cc([N+](=O)[O-])c4s3)CC2)O1 (stereo not given) |  | -4.81%
31 | CC(=O)SCC(CC(=O)c1ccc(C)cc1)C(=O)O (stereo not given) |  | 3.41%
32 | C=CC(=O)Nc1cc(Nc2nccc(-c3cn(C)c4ccccc34)n2)c(OC)cc1N(C)CCN(C)C | 3.98 µM (active) | 
33 | CC[C@H]1OC(=O)[C@H](C)C(=O)[C@H](C)[C@@H](O[C@H]2O[C@H](C)C[C@H](N(C)C)[C@H]2O)[C@](C)(OC)C[C@@H](C)C(=O)[C@H](C)[C@H]2N(CCCCn3cnc(-c4cccnc4)c3)C(=O)O[C@]12C |  | -8.3%
34 | Cc1cnc(C(=O)O)c[n+]1[O-] |  | -26.6%
35 | CCOC(=O)c1c(C)n(C)c2ccc(O)cc12 |  | -9.97%
36 | O=C1c2ccccc2C(=O)C1c1ccccc1 |  | -1.54%
37 | Clc1ccc2ncc(-c3cccc(NC4CNC4)n3)n2c1 |  | -25.9%
38 | CC(C)(C)c1ccc(O)c(O)c1 | 8.91 µM (active) | 
39 | CC(O)C(=O)O (stereo not given) |  | 0.613%
40 | C[C@](N)(Cc1ccc(O)cc1)C(=O)O |  | -1.14% [at 3.81 µM]
